Here are results for one sequence from PMC7862700, “An all-to-all approach to the identification of sequence-specific readers for epigenetic DNA modifications on cytosine”.

Common to all, as to test: DAPPL (digital affinity profiling via proximity ligation, sequencing); 10 mM Tris-HCl pH 7.5, 50 mM NaCl, 1 mM DTT, 4% glycerol, room temperature, 30 min; GST-TFs on glutathione beads, 16-mer random dsDNA library, 0.1% formaldehyde crosslink after washing; high values mean tight binding
One test has as its target T1, FLI1 (Homo sapiens, UniProt Q01543 1-452).
T1 sequence: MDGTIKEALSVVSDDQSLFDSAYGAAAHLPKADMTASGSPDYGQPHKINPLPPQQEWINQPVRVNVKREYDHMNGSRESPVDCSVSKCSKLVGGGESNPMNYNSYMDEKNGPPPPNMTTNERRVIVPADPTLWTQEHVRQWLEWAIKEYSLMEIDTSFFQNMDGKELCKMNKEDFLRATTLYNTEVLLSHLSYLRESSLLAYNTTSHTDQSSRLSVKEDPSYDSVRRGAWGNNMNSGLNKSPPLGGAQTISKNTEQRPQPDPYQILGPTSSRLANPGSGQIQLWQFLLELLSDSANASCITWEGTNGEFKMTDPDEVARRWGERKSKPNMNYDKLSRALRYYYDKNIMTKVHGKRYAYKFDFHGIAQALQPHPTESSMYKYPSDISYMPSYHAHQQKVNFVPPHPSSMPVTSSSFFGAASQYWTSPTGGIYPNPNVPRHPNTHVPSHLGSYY
The settings on record: protein: recombinant; tags: N-terminal GST; dsDNA, one strand shown. The method in brief: (§1)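 The binding signal reported is, for every hexamer, its read frequency for a factor over its read frequency for the tag-only sample. Reads came from pools of yeast-expressed, GST-fused human transcription factors on glutathione beads, barcoded with DNA and mixed with that sample, which were incubated with 200 nmole of a random double-stranded 16-mer DNA library in Tris/NaCl/DTT/glycerol buffer at room temperature for 30 min. After washing, the pools were crosslinked with 0.1% formaldehyde, proximity-ligated with BsaI/T4 ligase for 1 h at 37 °C, PCR-amplified and sequenced on an Illumina NextSeq500.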

A further test deals with T2, ELK1 (Homo sapiens, UniProt P19419 1-428).
T2 sequence: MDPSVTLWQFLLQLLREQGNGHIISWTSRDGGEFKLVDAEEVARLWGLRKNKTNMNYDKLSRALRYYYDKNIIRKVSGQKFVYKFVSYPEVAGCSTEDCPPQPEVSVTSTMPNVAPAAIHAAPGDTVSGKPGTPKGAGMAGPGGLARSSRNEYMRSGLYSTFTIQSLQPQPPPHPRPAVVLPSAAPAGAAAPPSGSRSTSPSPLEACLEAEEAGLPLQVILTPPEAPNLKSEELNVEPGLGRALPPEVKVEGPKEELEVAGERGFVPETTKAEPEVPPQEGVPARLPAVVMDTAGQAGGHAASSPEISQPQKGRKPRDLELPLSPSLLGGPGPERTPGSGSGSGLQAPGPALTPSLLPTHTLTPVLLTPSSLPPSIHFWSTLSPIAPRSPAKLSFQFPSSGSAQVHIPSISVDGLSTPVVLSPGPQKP
As to conditions: protein: recombinant; tags: N-terminal GST; dsDNA, one strand shown. An outline of the steps:
as §1

A further test addresses T3, GABPA (Homo sapiens, UniProt Q06546 1-454).
T3 sequence: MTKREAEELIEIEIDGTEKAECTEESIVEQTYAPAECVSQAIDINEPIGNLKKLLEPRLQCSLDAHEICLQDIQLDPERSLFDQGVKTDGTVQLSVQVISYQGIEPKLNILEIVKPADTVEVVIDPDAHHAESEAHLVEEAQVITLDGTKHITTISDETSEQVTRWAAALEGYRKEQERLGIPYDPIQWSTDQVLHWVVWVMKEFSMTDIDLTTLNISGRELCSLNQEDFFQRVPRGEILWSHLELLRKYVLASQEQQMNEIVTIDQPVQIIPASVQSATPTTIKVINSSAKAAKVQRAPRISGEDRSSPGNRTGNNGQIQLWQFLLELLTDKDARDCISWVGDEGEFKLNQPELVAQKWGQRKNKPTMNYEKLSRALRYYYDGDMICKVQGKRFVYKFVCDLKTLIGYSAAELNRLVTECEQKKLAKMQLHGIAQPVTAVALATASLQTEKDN
As to conditions: protein: recombinant; tags: N-terminal GST; dsDNA, one strand shown. An outline of the steps: as §1

The target in the next test is T4, ERG (Homo sapiens, UniProt P11308 1-479).
T4 sequence: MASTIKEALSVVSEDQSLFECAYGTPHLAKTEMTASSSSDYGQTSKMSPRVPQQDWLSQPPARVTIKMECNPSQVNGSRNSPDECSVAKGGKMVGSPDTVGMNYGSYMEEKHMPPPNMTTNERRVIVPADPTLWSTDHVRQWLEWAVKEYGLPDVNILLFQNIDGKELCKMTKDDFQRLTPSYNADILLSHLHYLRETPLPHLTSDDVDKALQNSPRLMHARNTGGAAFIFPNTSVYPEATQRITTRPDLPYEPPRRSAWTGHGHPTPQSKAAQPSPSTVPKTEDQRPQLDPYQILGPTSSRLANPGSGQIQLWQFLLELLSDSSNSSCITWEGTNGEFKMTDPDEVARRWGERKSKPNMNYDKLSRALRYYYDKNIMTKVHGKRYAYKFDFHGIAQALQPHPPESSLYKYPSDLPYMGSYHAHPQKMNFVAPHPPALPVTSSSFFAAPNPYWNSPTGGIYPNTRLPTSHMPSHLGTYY
As to conditions: protein: recombinant; tags: N-terminal GST; dsDNA, one strand shown. The method in brief: as §1

Another test deals with ELF1 (Homo sapiens, UniProt P32519 1-619). As to conditions: protein: recombinant; tags: N-terminal GST; dsDNA, one strand shown. The method in brief:
as §1

A further test has as its target T5, EHF (Homo sapiens, UniProt Q9NZC4 1-300).
T5 sequence: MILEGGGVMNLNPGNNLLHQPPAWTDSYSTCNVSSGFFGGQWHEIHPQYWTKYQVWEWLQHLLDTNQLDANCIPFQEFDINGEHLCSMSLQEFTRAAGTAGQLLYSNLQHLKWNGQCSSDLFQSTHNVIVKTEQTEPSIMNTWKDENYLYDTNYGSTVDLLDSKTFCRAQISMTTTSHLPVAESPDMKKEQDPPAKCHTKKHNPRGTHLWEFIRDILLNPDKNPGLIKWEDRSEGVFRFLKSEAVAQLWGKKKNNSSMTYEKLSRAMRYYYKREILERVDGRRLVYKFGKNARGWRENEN
The settings on record: protein: recombinant; tags: N-terminal GST; dsDNA, one strand shown. The method in brief:
as §1

A further test has as its target SPI1 (Homo sapiens, UniProt P17947 1-270). The settings on record: protein: recombinant; tags: N-terminal GST; dsDNA, one strand shown. The method in brief: as §1
A further test has as its target SPIB (Homo sapiens, UniProt Q01892 1-262). The settings on record: protein: recombinant; tags: N-terminal GST; dsDNA, one strand shown. The method in brief:
as §1

In another test the target is T6, ELK3 (Homo sapiens, UniProt P41970 1-407).
T6 sequence: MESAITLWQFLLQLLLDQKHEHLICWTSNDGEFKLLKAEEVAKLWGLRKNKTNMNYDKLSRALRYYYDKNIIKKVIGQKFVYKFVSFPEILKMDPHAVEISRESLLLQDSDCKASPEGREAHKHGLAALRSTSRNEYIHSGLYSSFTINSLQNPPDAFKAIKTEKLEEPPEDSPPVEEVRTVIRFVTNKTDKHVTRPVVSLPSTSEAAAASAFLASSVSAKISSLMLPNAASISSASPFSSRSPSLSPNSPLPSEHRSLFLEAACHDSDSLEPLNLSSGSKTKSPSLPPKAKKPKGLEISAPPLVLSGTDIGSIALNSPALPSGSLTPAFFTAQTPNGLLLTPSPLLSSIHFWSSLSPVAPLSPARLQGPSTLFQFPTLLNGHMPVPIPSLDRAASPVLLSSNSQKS
The settings on record: protein: recombinant; tags: N-terminal GST; dsDNA, one strand shown. The method in brief:
as §1

Another test deals with T7, FEV (Homo sapiens, UniProt Q99581 1-238).
T7 sequence: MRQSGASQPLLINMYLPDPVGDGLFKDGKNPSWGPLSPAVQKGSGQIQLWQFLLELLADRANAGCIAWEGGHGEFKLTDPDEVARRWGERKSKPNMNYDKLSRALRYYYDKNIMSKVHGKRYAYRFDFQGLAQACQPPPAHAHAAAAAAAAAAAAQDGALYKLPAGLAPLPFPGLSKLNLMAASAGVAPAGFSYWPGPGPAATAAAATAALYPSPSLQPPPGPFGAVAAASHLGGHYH
As to conditions: protein: recombinant; tags: N-terminal GST; dsDNA, one strand shown. An outline of the steps:
as §1

The target in another test is ETV5 (Homo sapiens, UniProt P41161 1-510). The settings on record: protein: recombinant; tags: N-terminal GST; dsDNA, one strand shown. The method in brief: as §1
ETV5, sequence (P41161 whole entry): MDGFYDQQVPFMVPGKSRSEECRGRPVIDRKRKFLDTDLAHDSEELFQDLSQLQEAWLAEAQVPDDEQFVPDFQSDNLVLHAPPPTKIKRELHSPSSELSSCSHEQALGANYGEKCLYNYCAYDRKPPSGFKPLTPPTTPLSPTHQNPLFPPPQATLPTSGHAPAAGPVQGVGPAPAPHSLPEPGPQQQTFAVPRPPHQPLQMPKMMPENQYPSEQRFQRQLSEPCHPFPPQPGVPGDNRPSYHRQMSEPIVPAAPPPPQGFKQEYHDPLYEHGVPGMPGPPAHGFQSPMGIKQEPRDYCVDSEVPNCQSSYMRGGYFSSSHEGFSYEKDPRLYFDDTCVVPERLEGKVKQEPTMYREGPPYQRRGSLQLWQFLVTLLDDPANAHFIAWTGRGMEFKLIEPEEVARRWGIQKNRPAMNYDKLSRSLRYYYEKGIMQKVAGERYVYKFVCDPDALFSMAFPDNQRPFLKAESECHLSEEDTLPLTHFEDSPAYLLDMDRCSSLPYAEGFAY
The next test concerns the target HSF1 (Homo sapiens, UniProt Q00613 1-529). As to conditions: protein: recombinant; tags: N-terminal GST; chain copies: 3; dsDNA, one strand shown. The method in brief: as §1
The next test addresses T8, SPIC (Homo sapiens, UniProt Q8N5J4 1-248).
T8 sequence: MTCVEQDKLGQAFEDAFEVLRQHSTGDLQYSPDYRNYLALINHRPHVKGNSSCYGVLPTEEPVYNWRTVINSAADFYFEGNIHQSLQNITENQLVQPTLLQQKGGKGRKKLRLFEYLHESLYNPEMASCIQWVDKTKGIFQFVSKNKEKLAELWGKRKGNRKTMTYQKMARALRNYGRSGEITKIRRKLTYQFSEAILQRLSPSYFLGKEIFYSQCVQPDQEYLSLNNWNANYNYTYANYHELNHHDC
As to conditions: protein: recombinant; tags: N-terminal GST; dsDNA, one strand shown. The method in brief: as §1

The next test deals with ELF4 (Homo sapiens, UniProt Q99607 1-663). The settings on record: protein: recombinant; tags: N-terminal GST; dsDNA, one strand shown. An outline of the steps: as §1
ELF4, sequence (Q99607 whole entry): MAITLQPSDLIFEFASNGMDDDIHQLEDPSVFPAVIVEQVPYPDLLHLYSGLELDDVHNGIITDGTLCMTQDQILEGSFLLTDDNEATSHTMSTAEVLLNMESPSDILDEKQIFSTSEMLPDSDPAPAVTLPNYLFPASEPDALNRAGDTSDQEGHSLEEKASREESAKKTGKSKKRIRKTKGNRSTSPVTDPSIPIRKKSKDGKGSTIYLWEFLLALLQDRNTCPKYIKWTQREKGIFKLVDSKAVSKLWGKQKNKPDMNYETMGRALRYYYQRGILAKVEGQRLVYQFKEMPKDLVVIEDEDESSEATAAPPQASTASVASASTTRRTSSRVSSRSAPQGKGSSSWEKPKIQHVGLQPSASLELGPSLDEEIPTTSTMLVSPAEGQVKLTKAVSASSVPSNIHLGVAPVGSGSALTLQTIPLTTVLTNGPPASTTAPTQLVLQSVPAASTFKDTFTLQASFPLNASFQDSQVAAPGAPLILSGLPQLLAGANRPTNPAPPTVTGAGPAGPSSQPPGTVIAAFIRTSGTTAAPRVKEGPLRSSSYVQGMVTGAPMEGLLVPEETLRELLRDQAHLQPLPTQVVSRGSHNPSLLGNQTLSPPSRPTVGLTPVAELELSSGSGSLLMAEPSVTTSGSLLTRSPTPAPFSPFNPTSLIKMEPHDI
The next test concerns the target T9, ELK4 (Homo sapiens, UniProt P28324-2 1-405).
T9 sequence: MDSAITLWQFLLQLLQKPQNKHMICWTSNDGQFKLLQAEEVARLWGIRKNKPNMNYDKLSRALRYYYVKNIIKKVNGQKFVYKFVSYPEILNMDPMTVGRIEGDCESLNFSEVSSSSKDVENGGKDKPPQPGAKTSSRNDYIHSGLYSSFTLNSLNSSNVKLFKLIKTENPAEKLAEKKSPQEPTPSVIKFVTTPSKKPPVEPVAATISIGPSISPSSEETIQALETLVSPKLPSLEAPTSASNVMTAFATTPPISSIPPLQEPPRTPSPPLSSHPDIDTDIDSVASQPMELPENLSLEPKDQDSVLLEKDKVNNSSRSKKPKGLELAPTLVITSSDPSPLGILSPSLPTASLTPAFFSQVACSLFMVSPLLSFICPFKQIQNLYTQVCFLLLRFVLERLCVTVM
The settings on record: protein: recombinant; tags: N-terminal GST; dsDNA, one strand shown. The method in brief:
as §1

A further test addresses T10, ETV2 (Homo sapiens, UniProt O00321 1-342).
T10 sequence: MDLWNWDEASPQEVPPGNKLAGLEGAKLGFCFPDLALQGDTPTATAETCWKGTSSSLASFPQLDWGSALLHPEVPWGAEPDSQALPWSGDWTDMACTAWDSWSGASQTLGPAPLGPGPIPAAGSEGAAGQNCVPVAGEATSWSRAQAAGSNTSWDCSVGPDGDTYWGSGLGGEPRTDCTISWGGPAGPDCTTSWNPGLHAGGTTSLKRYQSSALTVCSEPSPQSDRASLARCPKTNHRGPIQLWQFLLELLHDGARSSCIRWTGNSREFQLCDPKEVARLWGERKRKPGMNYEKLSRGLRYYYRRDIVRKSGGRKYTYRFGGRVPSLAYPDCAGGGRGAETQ
The settings on record: protein: recombinant; tags: N-terminal GST; dsDNA, one strand shown. The method in brief: as §1

A further test deals with CRX (Homo sapiens, UniProt O43186 1-299). As to conditions: protein: recombinant; tags: N-terminal GST; dsDNA, one strand shown. The method in brief:
as §1

Another test addresses ETV1 (Homo sapiens, UniProt P50549 1-477). The settings on record: protein: recombinant; tags: N-terminal GST; dsDNA, one strand shown. An outline of the steps: as §1

ETV1, sequence (P50549 whole entry): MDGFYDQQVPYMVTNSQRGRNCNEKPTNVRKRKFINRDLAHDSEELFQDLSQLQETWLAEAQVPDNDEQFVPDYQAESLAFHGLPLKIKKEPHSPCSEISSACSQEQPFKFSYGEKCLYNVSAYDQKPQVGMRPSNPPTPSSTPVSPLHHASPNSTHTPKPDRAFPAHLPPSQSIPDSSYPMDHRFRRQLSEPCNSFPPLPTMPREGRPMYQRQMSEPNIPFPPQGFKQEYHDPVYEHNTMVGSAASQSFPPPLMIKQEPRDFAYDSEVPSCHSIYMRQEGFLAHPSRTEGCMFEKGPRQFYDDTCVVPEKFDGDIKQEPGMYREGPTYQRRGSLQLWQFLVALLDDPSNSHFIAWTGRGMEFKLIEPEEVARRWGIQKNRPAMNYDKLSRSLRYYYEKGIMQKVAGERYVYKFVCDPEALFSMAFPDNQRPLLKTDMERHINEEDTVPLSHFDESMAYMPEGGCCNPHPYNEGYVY
SPIB, sequence (Q01892 whole entry): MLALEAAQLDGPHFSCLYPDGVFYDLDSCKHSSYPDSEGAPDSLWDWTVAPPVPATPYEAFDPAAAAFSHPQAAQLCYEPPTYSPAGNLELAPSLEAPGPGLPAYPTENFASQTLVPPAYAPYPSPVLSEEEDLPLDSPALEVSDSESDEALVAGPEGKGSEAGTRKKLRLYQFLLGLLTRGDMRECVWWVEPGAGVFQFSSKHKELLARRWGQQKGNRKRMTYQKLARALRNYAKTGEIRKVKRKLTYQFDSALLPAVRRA
ELF1, sequence (P32519 whole entry): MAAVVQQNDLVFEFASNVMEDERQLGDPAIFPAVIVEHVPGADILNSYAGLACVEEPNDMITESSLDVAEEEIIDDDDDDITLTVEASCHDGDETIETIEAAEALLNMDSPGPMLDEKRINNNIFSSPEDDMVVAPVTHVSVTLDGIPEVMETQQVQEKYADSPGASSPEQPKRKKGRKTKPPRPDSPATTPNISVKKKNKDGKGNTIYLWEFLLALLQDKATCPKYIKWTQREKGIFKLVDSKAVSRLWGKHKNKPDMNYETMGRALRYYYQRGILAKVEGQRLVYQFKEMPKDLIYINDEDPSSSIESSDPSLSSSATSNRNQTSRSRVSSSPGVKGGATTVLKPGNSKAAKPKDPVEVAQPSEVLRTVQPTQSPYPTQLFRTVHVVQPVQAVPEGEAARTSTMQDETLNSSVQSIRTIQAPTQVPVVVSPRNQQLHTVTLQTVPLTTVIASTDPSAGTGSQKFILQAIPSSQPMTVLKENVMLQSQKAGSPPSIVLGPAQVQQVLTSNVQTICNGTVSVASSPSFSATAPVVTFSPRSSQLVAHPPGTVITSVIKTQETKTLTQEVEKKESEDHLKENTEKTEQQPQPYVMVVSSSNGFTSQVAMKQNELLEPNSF
HSF1, sequence (Q00613 whole entry): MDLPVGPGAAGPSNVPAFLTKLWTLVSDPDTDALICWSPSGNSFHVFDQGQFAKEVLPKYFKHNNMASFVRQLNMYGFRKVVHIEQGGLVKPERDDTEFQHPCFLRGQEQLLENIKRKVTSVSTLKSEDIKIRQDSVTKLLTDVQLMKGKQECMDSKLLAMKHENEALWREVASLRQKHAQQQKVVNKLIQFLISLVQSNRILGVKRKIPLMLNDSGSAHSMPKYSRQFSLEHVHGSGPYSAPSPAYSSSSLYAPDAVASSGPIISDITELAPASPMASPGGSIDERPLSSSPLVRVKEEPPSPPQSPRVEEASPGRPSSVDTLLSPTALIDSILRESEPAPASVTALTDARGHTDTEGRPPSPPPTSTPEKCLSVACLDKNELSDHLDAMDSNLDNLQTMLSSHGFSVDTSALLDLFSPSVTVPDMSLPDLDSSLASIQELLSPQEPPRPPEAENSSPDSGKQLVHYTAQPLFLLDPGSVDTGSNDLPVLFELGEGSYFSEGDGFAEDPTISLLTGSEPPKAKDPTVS
CRX, sequence (O43186 whole entry): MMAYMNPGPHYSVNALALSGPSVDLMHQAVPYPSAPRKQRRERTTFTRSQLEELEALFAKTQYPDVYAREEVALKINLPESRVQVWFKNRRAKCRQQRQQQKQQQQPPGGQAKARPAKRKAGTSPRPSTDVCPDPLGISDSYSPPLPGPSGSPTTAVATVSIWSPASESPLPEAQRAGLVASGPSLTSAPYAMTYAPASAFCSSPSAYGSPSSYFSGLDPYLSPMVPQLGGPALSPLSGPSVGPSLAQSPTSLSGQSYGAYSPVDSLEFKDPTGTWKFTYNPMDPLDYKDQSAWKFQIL

Turning to CTCCAT, the binding signal in the test with FLI1 is 1.34 fold enrichment (6-mer frequency, TF over GST control); with ELK1 it was 1.38 fold enrichment (6-mer frequency, TF over GST control); with GABPA, 1.31 fold enrichment (6-mer frequency, TF over GST control); with ERG, 1.34 fold enrichment (6-mer frequency, TF over GST control); with ELF1, 1.34 fold enrichment (6-mer frequency, TF over GST control); in the test with EHF, 1.37 fold enrichment (6-mer frequency, TF over GST control). For the same sequence, the binding signal with SPI1 was 1.32 fold enrichment (6-mer frequency, TF over GST control); in the test with SPIB, 1.25 fold enrichment (6-mer frequency, TF over GST control); with ELK3, 1.36 fold enrichment (6-mer frequency, TF over GST control); in the test with FEV, 1.36 fold enrichment (6-mer frequency, TF over GST control); in the test with ETV5, 1.43 fold enrichment (6-mer frequency, TF over GST control); with HSF1, 1.21 fold enrichment (6-mer frequency, TF over GST control). In addition, the binding signal was 1.12 fold enrichment (6-mer frequency, TF over GST control) in the test with SPIC; 1.28 fold enrichment (6-mer frequency, TF over GST control) with ELF4; 1.4 fold enrichment (6-mer frequency, TF over GST control) with ELK4; 1.46 fold enrichment (6-mer frequency, TF over GST control) with ETV2; 1.19 fold enrichment (6-mer frequency, TF over GST control) with CRX; 1.3 fold enrichment (6-mer frequency, TF over GST control) with ETV1.
